According to PubChem BioAssay (NCATS):
“And” between values parts separate entries of the source, which are not always exact repeats. Identical values can stand only once. Records with an inconclusive call do not appear. Values without a mark were called inactive. The source made the active and inactive calls. The call rests on the fitted dose curve; in most records, active means well fitted cell-killing curve with a large enough effect; inconclusive means small, poorly fitted or top-dose-only effect; inactive means flat fitted curve, though single readings scatter.

assay: Cellular viability qHTS for adrenocortical cancer (ACC) cell line NCI-H295R (AID 1963990); conditions: CellTiter-Glo ATP luminescence, 48 h; series mostly up to 46.1 µM; activity change, negative = viability loss: at the top concentration; further: nearly all actives have a fitted effect of over 60% in size
Summary of the method: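 IC50 and maximal efficacy derive from four-parameter logistic modelling of titration curves, with reads scaled between DMSO-only wells (0%) and doxorubicin hydrochloride (100% inhibition). Compounds spanned up to 46 uM over 48 h.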

SMILES | activity change, negative = viability loss | Potency
CC(O)C(=O)O (stereo not given) | 0.613% | 
CC(C)(C(=O)O)c1ccc(C(O)CCCN2CCC(C(O)(c3ccccc3)c3ccccc3)CC2)cc1 (stereo not given) | 5.01% | 
O=C1NC(=O)/C(=C/c2ccc3nccc(-c4ccncc4)c3c2)S1 |  | 0.631 µM (active)
OCCN1CCN(CCCN2c3ccccc3Sc3ccc(Cl)cc32)CC1 |  | 2.59 µM (active)
O=S(=O)(NCCNC/C=C/c1ccc(Br)cc1)c1cccc2cnccc12 |  | 28.2 µM (active)
CC[C@@]1(O)C(=O)OCc2c1cc1n(c2=O)Cc2c-1nc1ccccc1c2/C=N/OC(C)(C)C | -53% | 
C[C@@H](Oc1cc(C(=O)Nc2ccc(C(=O)N3CCN(C)CC3)cc2)nnc1N)c1c(Cl)ccc(F)c1Cl |  | 2.82 µM (active)
CC(C)C[C@H](NC(=O)[C@H](Cc1ccccc1)NC(=O)OCc1ccccc1)C(=O)C=O | -20.9% | 
CN(C)CCOc1ccc(-c2nc(-c3ccc4c(c3)CC/C4=N\O)c(-c3ccncc3)[nH]2)cc1 |  | 28.2 µM (active)
COc1cccc2c1C(=O)c1c(O)c3c(c(O)c1C2=O)C[C@@](O)(C(=O)CO)C[C@@H]3O[C@H]1C[C@H](N)[C@H](O)[C@H](C)O1 |  | 23.1 µM (active) and 7.08 µM (active)
CCCCCCCCCCCCCCCC[N+](C)(C)CC |  | 7.31 µM (active)
CCCCC(CC)CNC(=O)CC(C)OC(=O)CCC(=O)O (stereo not given) | -15.8% | 
O=C1OC(COc2ccccc2[N+](=O)[O-])CC1Cc1ccccc1 (stereo not given) | -2.58% | 
CN(C)C(N)=NC(=N)N | -8.95% | 
COc1cc(C(N)=O)ccc1NC(=O)[C@@H]1N[C@@H](CC(C)(C)C)[C@@]2(C(=O)Nc3cc(Cl)ccc32)[C@H]1c1cccc(Cl)c1F |  | 11.2 µM (active)
CC(=O)O/N=C1\C(=O)N(Cc2cc(Cl)ccc2Cl)c2ccc(Cl)cc21 |  | 0.562 µM (active)
CCOC(=O)[C@H](CCc1ccccc1)N[C@@H](C)C(=O)N1[C@H](C(=O)O)C[C@@H]2CCC[C@@H]21 |  | inactive
CSc1ccc2c(c1)N(CCC1CCCCN1C)c1ccccc1S2 (stereo not given) |  | 4.61 µM (active)
NC(=O)NNc1ccccc1 | -10.1% | 
CN(C)c1cc(NC(=O)CNC(C)(C)C)c(O)c2c1C[C@H]1C[C@H]3[C@H](N(C)C)C(=O)C(C(N)=O)=C(O)[C@]3(O)C(=O)C1=C2O | 0.462% | 

SMILES | activity change, negative = viability loss | Potency
CCC1(c2cnc[nH]2)Cc2ccccc2C1 | -28.4% | 
CC(=O)Oc1cccc(O)c1 | -14.3% | 
Nc1ccc(C(=O)NCC(=O)O)cc1 | -4.67% | 
C[C@]12CC[C@@H]3c4ccc(O)cc4CC[C@H]3[C@@H]1CC[C@@H]2OC(=O)CCC1CCCC1 | 0.642% | 
Cc1cc2c(C(C)C)c(O)c(O)c(C=O)c2c(O)c1-c1c(C)cc2c(C(C)C)c(O)c(O)c(C=O)c2c1O |  | 8.2 µM (active)
Cc1cc(OCCCc2c3n(c4c(-c5c(C)nn(C)c5C)c(Cl)ccc24)[C@H](C)CN(c2cn(C)c4ccc(C(=O)O)cc24)C3=O)cc(C)c1Cl |  | 2 µM (active)
O=C(/C=C/c1ccc(/C=C/C(=O)Nc2ccc(C3=NCCN3)cc2)cc1)Nc1ccc(C2=NCCN2)cc1 | -22% [at 3.81 µM] | 
O=C1[C@H](CC[C@H](O)c2ccc(F)cc2)[C@@H](c2ccc(O)cc2)N1c1ccc(F)cc1 | -12.9% | 
c1cn2cc(-c3ccc4cn[nH]c4c3)nc(Nc3ccc(N4CCOCC4)cc3)c2n1 | -20.9% | 
C[C@@H]1C[C@H]2[C@@H]3C[C@H](F)C4=CC(=O)C=C[C@]4(C)[C@@]3(F)[C@@H](O)C[C@]2(C)[C@@]1(O)C(=O)CO | 1.56% | 
C[C@]12CCC3[C@@H](CC[C@H]4NC(=O)C=C[C@]34C)[C@@H]1CC[C@@H]2C(=O)Nc1cc(C(F)(F)F)ccc1C(F)(F)F (stereo not given in full) | 7.73% | 
COc1cc(C(=O)O)ccc1NC(=O)[C@@H]1N[C@@H](CC(C)(C)C)[C@](C#N)(c2ccc(Cl)cc2F)[C@H]1c1cccc(Cl)c1F | -3.36% | 
O=C(O)C[C@H](O)C[C@H](O)/C=C/c1c(C2CC2)nc2ccccc2c1-c1ccc(F)cc1 |  | 3.55 µM (active)
NS(=O)(=O)c1cc2c(cc1C(F)(F)F)NC(Cc1ccccc1)NS2(=O)=O (stereo not given) | -19.5% | 
O=C(/C=C/c1cccc(S(=O)(=O)Nc2ccccc2)c1)NO |  | 2.51 µM (active)
COc1ccc(CNc2nc(N(CCO)CCO)nc3c2ncn3C(C)C)cc1 |  | 15.8 µM (active)
Cc1cc(O)cc2c1[C@]1(C)CC[C@H]3C(C)(C)CCC[C@]3(C)[C@H]1C2 | -10.2% [at 3.81 µM] | 
OCCn1cc(-c2ccc3c(c2)CC/C3=N\O)c(-c2ccncc2)n1 | 2.41% | 
NC(=O)/C(=C/n1cnc(-c2cc(C(F)(F)F)cc(C(F)(F)F)c2)n1)c1cncnc1 |  | 3.16 µM (active)
Cc1[nH]c(/C=C2\C(=O)Nc3ccc(S(=O)(=O)N(C)c4cccc(Cl)c4)cc32)c(C)c1C(=O)N1CCN(C)CC1 |  | 14.1 µM (active)
